Experimental data published in the OligoGym collection.

biological target: SLC20A1; test: pooled miR-30 sensor sort-seq; sequence = guide strand; details: shRNA
Also: reference of the scale not given here.

Sequence | sensor-assay potency score (higher = more potent)
TTCTCGTTCAATTTTTCTCTTC | -0.376
TTGACTGAACTGGACAAGGTTC | -0.668
TAGCACAAGTAACACTTCCCTC | -0.562
TAACAGTCAATAAACTGCTTGC | 0.0584
TAGAGTAGAAGCCATATTGGTG | -0.743
TTTTCTGTCACCTAGACCCATC | -0.857
TAGGCAACTGCACTGCACCATT | -0.846
TTCACGGTGCTATCTATGCTGG | -1.16

biological target: SLC22A17; test: as above; details: shRNA

Sequence | sensor-assay potency score (higher = more potent)
TCTGTCTGCGGGGTAACCCAGG | -1.27
TGAAACAGAATGATAGAGCAAG | -0.0667
TCCGGCAGCAGCATAATGCTGA | -0.933
TCACTATCAGCCACCGTGCGGA | -0.275
AAGGTCAGCAGCACAATCCCGC | -0.694
TAGACACCCAGGTCAACACCGG | -0.269
TAACCCAGGAACAGGTAGCCGG | -1.09
TGCTCCAGGATCACCTGCCAGC | -1.29
ATTATAGTCCCAATCCTTGAGG | -1.04
TTCACTATCAGCCACCGTGCGG | -0.928
TATTGAAACAGAATGATAGAGC | -0.514

biological target: SLC22A1; test: as above; details: shRNA

Sequence | sensor-assay potency score (higher = more potent)
TTCTGCAGAGGATAACTCCATC | -0.998
TTTGTGATAACAGCCACCGAGG | -0.671
TTTCGGTGACATCCTCTTCGAG | -1.03
TGGTACATGATCGCCACCGTTC | -1.08
TTTTGTGATAACAGCCACCGAG | -0.543
TTTATTGCTTCAGTGTTTCTTT | 0.132
TGATAGAGCACAGAGTCCGTGA | -0.157
TATAGTTCAGCTCCTCCGCAGG | -0.994
TATCTTTATTGCTTCAGTGTTT | -0.476
ATGATTATGATGTTTAACCAGT | -1.09
TTCGGTGACATCCTCTTCGAGG | 0.00261
TACATGATCGCCACCGTTCTTC | -0.241

biological target: SLC22A7; test: as above; details: shRNA

Sequence | sensor-assay potency score (higher = more potent)
TTACATAGCTGACGGAGGCTGC | -0.245
TAATAGGAGAAGTTCACTCCGA | 0.0839
TACAACTCTGAAGTGAACAGGT | 0.517
TTCTGAGTGGTCGTACTCCCAG | -1.56
TTTATTTACAGAATCCTCCCCA | 0.685
ATGGCAAACATTACATAGCTGA | -0.95
TAGGGTACAACTCTGAAGTGAA | 0.4
TTATTTACAGAATCCTCCCCAA | -0.0957
TCTGAGTGGTCGTACTCCCAGC | -1.03
